Reference: ChEMBL document CHEMBL4513216, “Probing the Open Global Health Chemical Diversity Library for Multistage-Active Starting Points for Next-Generation Antimalarials” (ACS Infect Dis, 2020)
In all, about 69,000 compounds went through this assay and about 8,600 (12%) showed an effect of 50% or more. This excerpt belongs to a sample that is enriched for strong results.

tested on: Plasmodium berghei; assay: Screen against P. berghei liver stage (PbLuc), transformed with Luciferase, at 10uM; type: functional, HepG2; conditions: tested at 10 uM

| Compound | INHIBITION [%] |
| --- | --- |
| Cc1ncsc1CN1CCn2c(COCC3CC3)cnc2C1C (configuration not stated) | 18.5 |
| c1cncc(Cc2nnc3n2CCN(CC2CCCNC2)CC3)c1 (configuration not stated) | 16.3 |
| Cc1nccn1C1CCCN(C(=O)c2ccc3cc[nH]c3c2)C1 (configuration not stated) | 4.52 |
| CSc1ncccc1C(=O)NCc1ccc(N(C)C)cc1 | -25.1 |
| CC(C)(C)CN1CCCC2(CCN(C(=O)c3ccc(O)nc3)C2)C1 (configuration not stated) | 43.1 |
| Cc1cc(=O)c2ccccc2n1CC1CCN(C(C)C)C1 (configuration not stated) | 53.9 |
| O=C(O)[C@@H]1CN(C(=O)c2ccc(Cl)cc2)C[C@H]1c1cccc(F)c1 | 13.3 |
| O=C(c1cc(Br)ccc1Cl)N1CCN(Cc2ccco2)CC1 | 36.9 |
| CC(C)N1CC(C(=O)NCc2ccnc(-n3cccn3)c2)CC1=O (configuration not stated) | -28 |
| CC(=O)N1CCC(c2ccnc(Nc3cncnc3)n2)C1 (configuration not stated) | 42.6 |
| COc1ccc(C(C)N2CCC(OC)CC2)cc1Cl (configuration not stated) | 42.4 |
| Cc1nn(C)c2cnn(CC(=O)NCc3ccccc3F)c12 | 41.6 |
| COc1ccc(CN2CCO[C@H]3CN(C4CCCC4)CC[C@H]3C2=O)cc1 | 27.7 |
| CNc1ccnc(N2C[C@@H](C)[C@](O)(C3CCC3)C2)n1 | 30.1 |
| CC(c1ccncn1)N(C)S(=O)(=O)NCc1ccccc1 (configuration not stated) | 4.65 |
| CC(C(=O)NCc1ccnc(N2CCCC2)c1)n1cccn1 (configuration not stated) | 13.275 |
| COCC(c1cccc(C(F)(F)F)c1)N(C)C(=O)c1cc(C)no1 (configuration not stated) | -16.4 |
| Cn1cc(CCNCC2CNc3ccnn3C2)cn1 (configuration not stated) | 71.4 |
| CCc1nc(CN2CCOC(CN(C)c3cccnn3)C2)cs1 (configuration not stated) | -4.16 |
| CC(C)c1nnc2n1CCN(c1nn3cc(C(C)(C)C)nc3s1)C2 | -34.6 |
| Cc1cccc(C(=O)N2CCC(c3n[nH]c(C4CC4)n3)CC2)c1 | 44.1 |
| CC(C(=O)NCc1ccc(N2CCCC2)nc1)n1cncn1 (configuration not stated) | 21.6 |
| Cc1cc2n(n1)CC(CNCCc1cnn(C)c1)CN2 (configuration not stated) | 54.3 |

| Compound | INHIBITION [%] |
| --- | --- |
| Cc1cc(C(=O)N2CCCC(n3cncn3)C2)on1 (configuration not stated) | -23.9 |
| Cc1ccsc1CNC(=O)c1ccc(N2CCNC2=O)cc1 | 25.2 |
| CN(C)CCn1c2c(ccc1=O)CC(NC(=O)c1ccsc1)CC2 (configuration not stated) | 37.5 |
| COCCN(Cc1ccc(F)cc1Cl)C(=O)c1cnn(C)c1C | 80.2 |
| CCc1nnc(CN(C)C(=O)CN2CC(c3ccccc3)CC2=O)o1 (configuration not stated) | 62.4 |
| O=C(C1CC1)N1CC[C@@H]2[C@H](CC1)N(Cc1cccnc1)CCS2(=O)=O | -49.8 |
| Cn1nccc1-c1nnn2c1COCC(CNC1CCOCC1)C2 (configuration not stated) | 45.7 |
| O=C(O)c1cc2c(nc1-c1ccoc1)CCN(Cc1ccco1)CC2 | 34.6 |
| CCn1cc(S(=O)(=O)NC2(CN3CCOCC3)CCCCC2)c(C)n1 | -10.5 |
| O=C(O)C1(Oc2cccc(F)c2)CCN(C2CCOCC2)CC1 | -15.2 |
| CCC(O)CN1CCN(C(=O)c2ccc(N(C)C)nn2)CC1 (configuration not stated) | -26.6 |
| CN1CCCN(C(=O)c2csc(-c3ccc(C(F)(F)F)cc3)n2)CC1 | 42.3 |
| Cn1ccc2cc(C(=O)NC3CCS(=O)(=O)C3)ccc21 (configuration not stated) | -42.5 |
| Cc1oc(-c2ccsc2)nc1CC(=O)NCC(=O)Nc1cn[nH]c1 | 33 |
| OC(CNc1ccc(Cl)cn1)CN1CCOCC1 (configuration not stated) | -58.5 |
| Cc1ccc2cc(CNCCCN3CCOCC3)c(=O)[nH]c2c1C | -5.71 |
| CC(O)(CNC(=O)c1cccnc1-n1cccn1)c1ccsc1 (configuration not stated) | 61.1 |
| c1nc(N2CCCC2Cn2cncn2)c2ccsc2n1 (configuration not stated) | 33 |
| COCc1nn(C(C)C)c2c1CCN(Cc1ccc(C)o1)C2 | 58.8 |
| Cn1cccc1C(=O)N1CC[C@@H]2[C@@H]1CC(=O)N2CC1CCOCC1 | 51.2 |
| Cc1cccc(CN2CCn3cc(Cn4cccn4)nc3C2)n1 | -46.9 |
| CN(C)CC(O)Cn1cc(NCc2ccc(Br)cc2)cn1 (configuration not stated) | 33.1 |
| COCCCNC(=O)Cc1nc(-c2ccncc2)n[nH]1 | 77.7 |

| Compound | INHIBITION [%] |
| --- | --- |
| O=C(Cn1c(=O)n(Cc2ccco2)c2ncccc21)NC1CC1 | 39.7 |
| O=C1CC[C@@H](C(=O)N2CCc3[nH]nc(COc4cccc(Cl)c4)c3C2)N1 | 52.6 |
| Cc1cc(C(=O)N(C)CCCn2cccn2)nc(N)n1 | 64.1 |
| Cn1c(CN2CCCC(N3CCNC3=O)C2)cc(=O)n(C)c1=O (configuration not stated) | 31.4 |
| COC1CCCN(C(=O)NCC(C)(C)SC)C1 (configuration not stated) | 32 |
| Nc1ccnc(N2CCC(c3nccn3CC3CC3)CC2)n1 | -16.3 |
| CNC(=O)c1cn[nH]c1C1CCCN1c1nc(C)cc(C)n1 (configuration not stated) | 34.1 |
| CC(C)C(O)C1(CNC(=O)Nc2ccc(CN3CCOC3=O)cc2)CC1 (configuration not stated) | 65.3 |
| c1csc(-c2nc(CN3CCCCC3Cn3cccn3)co2)c1 (configuration not stated) | 11.5 |
| CC(C)(C)C(O)CN1CCN(C(=O)c2ccc3c(c2)COC3)CC1 (configuration not stated) | 31.8 |
| CN(Cc1ccc(O)cc1)C(=O)NC1CCCN(c2ncccn2)C1 (configuration not stated) | 18.9665 |
| CSc1ccc(CCN2CCN([C@H]3CCCC[C@@H]3O)CC2)cc1 | 25.1 |
| CNc1cc2c(nn1)CCN(C(=O)c1cc(F)cc(F)c1)C2 | 17.7 |
| Cc1ccc(CN2CCC3(CC2)CC(N2CCN(C)CC2)CO3)s1 (configuration not stated) | 47.4 |
| COCCOc1cccc(C(=O)N2CCCC(n3cccn3)C2)c1 (configuration not stated) | 9.94 |
| Cc1cnc(NC(=O)C(C)n2ccc(C(F)(F)F)n2)s1 (configuration not stated) | 49.1 |
| COCCc1noc(CN(C)c2nc(C)cc(C)n2)n1 | 47.6 |
| O=C1CC(c2ccc(F)c(F)c2)c2snc(C(=O)O)c2N1 (configuration not stated) | 27.6 |
| Cc1cc(F)ccc1N1CCCC(NC2CCOCC2)C1=O (configuration not stated) | 21.3 |
| CN(C)C(=O)C1(CCCc2ccccn2)CCN1Cc1nccn1C (configuration not stated) | 5.34 |
| O=C(NCCC1=CCCCC1)c1cc(-c2ccc(O)cc2)n[nH]1 | 52.6 |
